Calls of active or inactive are those of the source.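 How the source made its calls: active means z-score of at least 1.8 in each of two replicates, scored against plate mean and spread of sample wells; inactive means the rest.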
Assay: galactose survival enhancers in mitochondrial complex I cybrids – cell-based, galactose medium, ATP luminescence, primary screen (AID 1645843);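 further: positive z means more ATP and so rescue of galactose-driven cybrid death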
Details: complex I mutant cybrid cells, 72 h, hits give high values
With `Cc1ccc(Cl)cc1NC(=O)N[C@H]1C[C@H]2C(=O)N[C@H](C(C)C)C(=O)N2C1` the z-score was -0.745 (inactive).
For `CC(C)/C=C/CNc1cc(C(=O)NCc2cn3ccccc3n2)cc(S(=O)(=O)NC(C)C)c1`, the z-score was -1.65 (inactive).
In the case of `COc1ccc(CN2C[C@@H](CN3CCOCC3)C[C@@H](C(=O)NCC(C)C)C2)cc1OC`, the z-score is reported as 0.1 (inactive).
With `COCCCNC(=O)c1nn(C)c2c1CN(C(=O)Cc1c(C)[nH]c3c(F)cccc13)CC2` the z-score was 0.99 (inactive).
For `COC(=O)c1c(NC(C)=O)c2cc(NCc3sccc3C)cnc2n1CC1CCCO1` (stereo not given), the z-score was -0.82 (inactive).
For `O=c1c(-c2ccccc2Cl)cc2c(n1Cc1ccncc1)CCN(Cc1ccnc3ccccc13)C2`, the z-score was 0.915 (inactive).
In the case of `Cc1nc2sccn2c1CN1CCC2(CC1)C(=O)N(CC(C)C)C(=O)N2CCc1ccccc1`, the z-score is reported as 0.34 (inactive).
In the case of `CCC(CC)CNc1cc(C(=O)NCCN(C)C)cc(S(=O)(=O)Nc2ccc(OC)cc2)c1`, the z-score is reported as -1.11 (inactive).
In the case of `Cc1ccc(-c2cc(C(=O)NCc3c(C)nn(C)c3C)cc(S(=O)(=O)N3CCOCC3)c2)s1`, the z-score is reported as 0.42 (inactive).
In the case of `COc1cccc(COC2CN(CCc3ccccc3)C(=O)CN(C(=O)CN3CCOC3=O)C2)c1` (stereo not given), the z-score is reported as 0.48 (inactive).
With `CN1CCCC1CCNC(=O)[C@H]1CNC[C@@H](COc2cccc(F)c2)C1` (stereo not given in full) the z-score was 1.83 (inactive).
With `COc1ccc(/C=C/CN2CCc3c(cc(-c4cccc(-n5nc(C)cc5C)c4)c(=O)n3C)C2)cc1` the z-score was -0.63 (inactive).
For `CCc1cc(C(=O)N2CC(=O)N(Cc3ccc(OC)cc3)CC(OCc3ccncc3)C2)n(C)n1` (stereo not given), the z-score was 0.77 (inactive).
In the case of `CC(C)CCN1C(=O)N(CC(N)=O)C(=O)C12CCN(Cc1nc3ccccc3s1)CC2`, the z-score is reported as 0.225 (inactive).
For `CC(C)CCNc1cc(C(=O)N[C@H]2CCCCNC2=O)cc(S(=O)(=O)NC(C)C)c1`, the z-score was -0.51 (inactive).
For `Cc1ccccc1CN[C@H]1C[C@H]2C(=O)N[C@@H]([C@@H](C)O)C(=O)N2C1`, the z-score was 0.715 (inactive).
In the case of `CCn1nc(C(=O)N2CCCC2)c2c1CCC(NCCC1=CCCCC1)C2` (stereo not given), the z-score is reported as -1.23 (inactive).
For `COCC(=O)Nc1c(C(=O)OC)n(C)c2ncc(NCc3cnn(C)c3C)cc12`, the z-score was -0.64 (inactive).
With `Cc1csc(-c2cc(C(=O)NCCC3CCCN3C)cc(S(=O)(=O)N3CCOCC3)c2)c1` (stereo not given) the z-score was -1.3 (inactive).
In the case of `CN1CCCc2cc(C(=O)N3CC(=O)N(Cc4ccccc4)CC(OCc4ccccn4)C3)ccc21` (stereo not given), the z-score is reported as 0.21 (inactive).
In the case of `COC(=O)c1c(NC(=O)C2CCCO2)c2cc(NCc3ccccn3)cnc2n1CCc1ccccc1` (stereo not given), the z-score is reported as -0.87 (inactive).
With `CCN1CCN(C(=O)c2cc(-c3cc(C)cs3)cc(S(=O)(=O)N3CCOCC3)c2)CC1` the z-score was 2.05 (inactive).
In the case of `CC(C)C[C@H]1NC(=O)[C@H]2CN(C(=O)OCc3ccccc3)CCN2C1=O`, the z-score is reported as -0.205 (inactive).
In the case of `CN1CCCC1CCNC(=O)c1cc(-c2ccccc2)cc(S(=O)(=O)N2CCSCC2)c1` (stereo not given), the z-score is reported as 0.505 (inactive).
In the case of `O=C1N[C@H](CO)C(=O)N2CCN(C(=O)c3ccc(F)cc3)C[C@H]12`, the z-score is reported as -0.325 (inactive).
With `CCn1nc(C(=O)N2CCCC2)c2c1CCC(N1CCN(c3ccccc3OC)CC1)C2` (stereo not given) the z-score was -0.48 (inactive).
With `CCc1nc(CNc2cc(C(=O)N[C@H](C)c3ccc(OC)cc3)cc(S(=O)(=O)N(C)C)c2)c(C)[nH]1` the z-score was 0.08 (inactive).
For `COC(=O)c1c(NC(=O)CCc2ccccc2)c2cc(NC(C)C(C)(C)O)cnc2n1C` (stereo not given), the z-score was -0.305 (inactive).
For `C=CCn1nc(C(=O)N2CCOCC2)c2c1CCC(NCc1ccc(Cl)s1)C2` (stereo not given), the z-score was 0.86 (inactive).
In the case of `COc1cc(CN2CCc3c(cc(Cc4ccccc4C)c(=O)n3CC3CC3)C2)ccc1O`, the z-score is reported as -1.32 (inactive).
In the case of `CC(=O)c1cccc(-c2cc3c(n(C)c2=O)CCN(C(=O)c2ccc4[nH]c5c(c4c2)CCCC5)C3)c1`, the z-score is reported as -1.45 (inactive).
In the case of `COc1cc(/C=C/CN2CC(=O)N(C(C)C)CC(OCc3noc(C)n3)C2)ccc1O` (stereo not given), the z-score is reported as -1.32 (inactive).
For `COc1cccc(C(=O)N2CCN3C(=O)[C@H](C(C)C)NC(=O)[C@H]3C2)c1`, the z-score was 0.605 (inactive).
With `CCc1cc(C(=O)N2CCc3c(c(C(=O)N4CCN(c5ccccc5)CC4)nn3CC)C2)n(C)n1` the z-score was 0.405 (inactive).
With `COCCn1c(C(=O)OC)c(NC(=O)c2ccco2)c2cc(NC3CCc4ccccc4C3)cnc21` (stereo not given) the z-score was -1.68 (inactive).
For `CCn1cc(CN2CCN3C(=O)[C@@H]4C[C@@H](O)CN4C(=O)[C@H]3C2)c(C)n1`, the z-score was -0.705 (inactive).
With `COc1ccc(CN2C[C@@H](CN3CCOCC3)C[C@@H](C(=O)NCC3CCCO3)C2)cc1OC` (stereo not given in full) the z-score was 1.14 (inactive).
With `CN1CC(=O)N2CCN(C(=O)NCc3ccccc3)C[C@@H]2C1=O` the z-score was -0.795 (inactive).
With `CC(C)CN1CC(OCc2cccc(F)c2)CN(Cc2cccn2-c2ncccn2)CC1=O` (stereo not given) the z-score was 0.085 (inactive).
With `CC(C)C[C@H]1C(=O)N2CCN(Cc3cnn(-c4ccccc4)c3)C[C@@H]2C(=O)N1C` the z-score was -0.345 (inactive).
